# From PubChem
# A selection: hits, their analogues and other compounds. The true share with any hit is near 19%.
# Pf growth 96h: inhibits malaria parasite growth, 96 h | P. falciparum luciferase reporter growth, 96 h | Potency, µM (doses to about 28.7 µM), inactives show top-dose activity change, negative = inhibition, actives largely listed as inhibitors | 6.9% of 320,000 active | AID 504834; note: potency is the fitted concentration of half-maximal effect; % is set by controls: 0 for no effect and ±100 for the full control effect
#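 P. falciparum expressing integrated firefly luciferase grown in erythrocytes (2% hematocrit, 0.05% parasitemia final) with compounds for 96 hours at 37 C, 5% CO2. Growth inhibition read as loss of luminescence after adding luciferase detection reagent.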
# Lassa entry inh: inhibitors of Lassa virus binding or cell entry | Lassa virus pseudotype entry inhibition, cell reporter | Potency, µM (titrated, usually from 37.9 µM), for the others: at the highest dose activity change, negative = inhibition, usual class: inhibitors | 1.2% of 300,000 active | AID 540256; calls by dose curve; tested in HEK293 cells; note: potency is the fitted concentration of half-maximal effect; % is set by controls: 0 for no effect and ±100 for the full control effect; nearly all actives have a fitted effect of over 50% in size
# Pf growth 48h: P. falciparum growth inhibition at 48 hours (one generation) | P. falciparum luciferase growth in erythrocytes, 48 h | Potency, µM (series often up to 28.7 µM), without a hit: at the highest dose activity change, negative = inhibition, actives largely listed as inhibitors | 5.9% of 310,000 active; note: potency is the fitted concentration of half-maximal effect; % is set by controls: 0 for no effect and ±100 for the full control effect
#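 Luciferase-expressing parasites in RBCs, 2% Hct / 0.1% parasitemia final; RPMI 1640 + 0.5% Albumax; 37 C, 5% CO2, one generation; luminescence read-out, lower signal = inhibition.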
# MARV entry inh: Marburg virus entry inhibition; Marburg virus pseudotyped entry inhibition, cell reporter; Potency, µM (top dose mostly 37.8 µM), for the others: top-dose activity change, negative = inhibition, usual class: inhibitors; 1.8% of 300,000 active; AID 540276; calls by dose curve; tested in HEK293 cells; note: potency is the fitted concentration of half-maximal effect; % is set by controls: 0 for no effect and ±100 for the full control effect
# Shiga toxin inh: blocks Shiga toxin action in Vero cells | Vero cells, Shiga toxin protein synthesis inhibition reporter | inhibition, % at 38.7 µM | 9.2% of 290,000 active | AID 2315; in the data active = inhibition mostly above about 28%, no sharp cut-off; inactive = mostly below about 43%; note: 0% is about no effect
# Cycloheximide cs: counter-screen for Shiga toxin inhibitors: cycloheximide protein synthesis inhibition. 12% of 300,000 active. max response, %. cell reporter, cycloheximide protein synthesis inhibition counterscreen. AID 2314; in the data active = max response mostly above about 13%, no sharp cut-off; inactive = mostly below about 14%; note: read at 38.3 µM for the half of the compounds with a filed dose; 0% is about no effect
# The depositor's hits bear a star; i = inactive; u = inconclusive; x = not tested or not shown; [ ] = remark or other dose. Unless noted, calls come from the whole dose curve; as a rule, active = well fitted inhibition curve with a large enough effect; inconclusive = small, poorly fitted or top-dose-only effect, or another doubt; inactive = no such curve, though single readings can be large or run the other way.
SMILES,Pf growth 96h,Lassa entry inh,Pf growth 48h,MARV entry inh,Shiga toxin inh,Cycloheximide cs
CCCCN(CC)C(=O)c1cc2cc3ccc(Cl)cc3nc2o1,-18%,x,u,x,64*,33*
COC(=O)[C@H](CC(C)C)NC(=O)CCc1nnc(COc2ccccc2)o1,-9%,20%[46.1 µM],23%,-12%[46.1 µM],10,4
CCOc1ccc(C(=O)Nc2ccc3nc(Nc4cccc(C(F)(F)F)c4)cc(C)c3c2)cc1OCC,x,0%[46.1 µM],x,x,x,x
O=c1c2ccccc2sn1-c1cc(S(=O)(=O)N2CCOCC2)ccc1N1CCOCC1,10%,u,3.7µM*,u,-17,-3
COc1ccc(-c2c3c(nc4sc(C(=O)Nc5cccc(OC)c5)c(N)c24)CC(C)(C)CC3=O)cc1,x,-6%[46.1 µM],x,u,x,x
O=S(=O)(NCC(c1ccco1)N1CCN(c2ccccc2F)CC1)c1ccc2c(c1)OCCO2 (stereo not given),u,-17%,2%,u,11,14
C/C(=C\c1ccccc1)CN1CCC(C(=O)N2CCCC(C)C2)CC1 (stereo not given),i,x,u,x,-8,-1
O=C(N/N=C/c1ccc([N+](=O)[O-])cc1)c1cccc2cc[nH]c12,u,0%,25%,13%,21,16*
COc1ccc(-c2nnc(SCC(=O)NCCc3ccc(S(N)(=O)=O)cc3)o2)cc1OC,4%,x,-11%,x,-5,-1
Cn1c(Nc2ccc(F)cc2)nc2ccccc21,-1%,3%[46.1 µM],5%,14%[46.1 µM],18,10
COc1ccccc1C(=O)Nc1ccc(NC(=O)c2ccco2)cn1,31%,22%,22%,u,90*,28*
N#C/C(=C(/O)c1ccc(Cl)cc1)c1nc2ccccc2[nH]1,10%,9%[46.1 µM],23%,27%[46.1 µM],-6,-4
Cc1cccc(-n2ccnc2SCC(=O)Nc2ccc3c(c2)OCO3)c1,x,-15%[46.1 µM],x,x,x,x
Cc1cc(-c2nc3cccnc3s2)ccc1NS(=O)(=O)c1ccc2c(c1)OCCO2,46%,x,-2%,x,29,12
CC(=O)Nc1ccc(NC(=O)C(C)Oc2ccc(Cl)cc2Cl)cc1 (stereo not given),26%,x,u,x,-12,-2
O=C1NC(=S)N/C1=C/c1cccc([N+](=O)[O-])c1O,1.9µM*,0%,u,19%,-9,7
Cc1ccc(C(=O)N[C@@H](C)CN2C3=NC[C@H](Cc4ccccc4)N3C[C@H]2Cc2ccc(O)cc2)cc1Br,1.3µM*,x,2.1µM*,x,-4,-7
Cc1ccc(S(=O)(=O)N2CCCN(Cc3nc4ccccc4c(=O)[nH]3)CC2)cc1,-14%,17%,u,-1%,x,x
O=C(Cn1nc(Cl)nc1Cl)c1ccc([N+](=O)[O-])cc1,2.9µM*,x,13µM*,x,3,10
NC(=O)c1ccc2nc(-c3ccc(Oc4ccc(Cl)cc4)cc3)[nH]c2c1,x,x,x,x,45*,16
Cc1ccc(C(=O)Cn2cnc3ccccc3c2=O)cc1,-14%,3%,198%,u,76*,30*
CSC1=NCCN1C(=O)c1c(F)cccc1Cl,u,0%,x,u,-7,-2
Cc1ccc(/C=N/NC(=O)c2c(-c3ccccc3)noc2C)c(O)c1,u,x,u,x,-11,7
O=[N+]([O-])c1cccc2ccc(/C=C/c3ccc(C(F)(F)F)cc3)nc12,-24%,-6%,u,u,31,21*
CCNc1nc(NCC)n2c(SCC(=O)NCC3CCCCC3)nnc2n1,-1%,-27%,4%,22%[46.1 µM],-5,-1
SMILES,Pf growth 96h,Lassa entry inh,Pf growth 48h,MARV entry inh,Shiga toxin inh,Cycloheximide cs
CC1(C)C(c2cccs2)=NC(c2ccccc2)N1O (stereo not given),9.3µM*,1%,39%,-9%,19,-1
O=S1(=O)C=C(Oc2ccc3ccccc3c2)c2ccccc21,-9%,u,u,u,63,7
CCCCNC(=O)Nc1ccc2c(c1)N(C)C(=O)c1ccccc1S2,3.3µM*,u,u,9%,-6,2
CCOC(=O)CNC(=O)c1sc(NC(=O)c2ccccc2F)nc1C,u,24%,57%,u,55*,35*
COc1ccc(NC(=O)CSCC(=O)Nc2ccc(S(=O)(=O)N3CCOCC3)cc2)cc1,-6%,x,u,x,x,x
Cc1ccc(C)c2sc(NC(=O)C3CC3)nc12,58%,x,7%,x,-3,1
Cc1c(O)c(CN2CCCC2)cc2c3c(c(=O)oc12)CCC3,u,12%,3.3µM*,-12%,-17,4
CC[n+]1cccc(-c2nc3ccccc3s2)c1,u,-7%,-24%,0%,57,39*
C=CCSc1nnc(-c2ccc(Cl)cc2Cl)o1,44%,-51%,197%,-29%,92*,43*
O=C(Nc1nc2ccccc2s1)C1CCCN1S(=O)(=O)c1ccc(Cl)cc1 (stereo not given),26%,2%,u,-20%,-6,1
Cc1nn(C(C)C(=O)NCCCN2CCCCCC2)c(=O)c2c1sc1ccccc12 (stereo not given),u,17%[46.1 µM],-18%,-27%[46.1 µM],-11,-12
CCN(CC)CCNC(=O)c1ccc(NC(=O)c2ccccc2-c2ccc(C(F)(F)F)cc2)cc1,9.3µM*,u,13µM*,2.8µM*,-3,-8
CCN(CC1CCCO1)C(=O)CCc1nnc(CCc2ccccc2OC)o1 (stereo not given),-100%,14%,-13%,24%,-9,3
Cc1[nH]n(-c2ccccc2)c(=O)c1N=Nc1c(Cl)cccc1Cl,u,x,0%,x,30,4
COC(=O)C1CC(O)CN1C(=O)Nc1cccc(C(F)(F)F)c1 (stereo not given),10%,2%[46.1 µM],10%,u,-4,1
COc1cc(/C=C/c2ccc3cccc(OC)c3n2)c(O)c([N+](=O)[O-])c1,-3%,x,u,x,18,1
CC1CN(c2ccccc2)CCN1C(=O)c1cc(COc2c(F)cccc2F)on1 (stereo not given),20%,x,-7%,x,38,-2
O=C(Nc1ccccc1)c1cccn(Cc2ccccc2)c1=O,357%,u,0%,u,98*,34*
CCS(=O)(=O)c1cccc(C(=O)Nc2ccc(-c3nc4ccccc4s3)c(O)c2)c1,x,-15%[46.1 µM],x,x,x,x
